Assay results published in PMC7862700, “An all-to-all approach to the identification of sequence-specific readers for epigenetic DNA modifications on cytosine”.

Tests used:
Assay in all cases: DAPPL (digital affinity profiling via proximity ligation, sequencing); 10 mM Tris-HCl pH 7.5, 50 mM NaCl, 1 mM DTT, 4% glycerol, room temperature, 30 min; GST-TFs on glutathione beads, 16-mer random dsDNA library, 0.1% formaldehyde crosslink after washing; high values mean tight binding
FLI1 = target: T1, FLI1 (Homo sapiens, UniProt Q01543 1-452); details: protein: recombinant; tags: N-terminal GST; dsDNA, one strand shown
T1 sequence: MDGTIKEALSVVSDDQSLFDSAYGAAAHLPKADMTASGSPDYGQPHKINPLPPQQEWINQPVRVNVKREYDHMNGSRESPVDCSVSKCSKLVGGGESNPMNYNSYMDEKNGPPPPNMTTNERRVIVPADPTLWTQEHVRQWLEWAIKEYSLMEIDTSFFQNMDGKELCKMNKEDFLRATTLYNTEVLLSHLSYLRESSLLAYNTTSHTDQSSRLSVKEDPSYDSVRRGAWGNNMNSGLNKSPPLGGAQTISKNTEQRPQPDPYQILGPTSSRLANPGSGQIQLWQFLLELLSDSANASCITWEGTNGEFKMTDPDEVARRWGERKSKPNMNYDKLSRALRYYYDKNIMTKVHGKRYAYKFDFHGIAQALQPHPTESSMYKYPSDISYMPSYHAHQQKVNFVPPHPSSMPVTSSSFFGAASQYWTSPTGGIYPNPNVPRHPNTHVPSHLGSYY
Method in brief: (§1)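 Beads coated with glutathione captured GST-fused human transcription factors that had been expressed in yeast, and the factors were then given DNA barcodes and pooled with a tag-only sample. The pools were incubated with 200 nmole of a random double-stranded 16-mer DNA library in Tris/NaCl/DTT/glycerol buffer for 30 min at room temperature, washed, crosslinked with 0.1% formaldehyde and proximity-ligated with BsaI/T4 ligase at 37 °C for 1 h. PCR amplification and Illumina NextSeq500 sequencing came last. Binding signal is each hexamer's read frequency for a factor divided by its frequency for the tag-only sample.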

ELK1 = target: T2, ELK1 (Homo sapiens, UniProt P19419 1-428); details: protein: recombinant; tags: N-terminal GST; dsDNA, one strand shown
T2 sequence: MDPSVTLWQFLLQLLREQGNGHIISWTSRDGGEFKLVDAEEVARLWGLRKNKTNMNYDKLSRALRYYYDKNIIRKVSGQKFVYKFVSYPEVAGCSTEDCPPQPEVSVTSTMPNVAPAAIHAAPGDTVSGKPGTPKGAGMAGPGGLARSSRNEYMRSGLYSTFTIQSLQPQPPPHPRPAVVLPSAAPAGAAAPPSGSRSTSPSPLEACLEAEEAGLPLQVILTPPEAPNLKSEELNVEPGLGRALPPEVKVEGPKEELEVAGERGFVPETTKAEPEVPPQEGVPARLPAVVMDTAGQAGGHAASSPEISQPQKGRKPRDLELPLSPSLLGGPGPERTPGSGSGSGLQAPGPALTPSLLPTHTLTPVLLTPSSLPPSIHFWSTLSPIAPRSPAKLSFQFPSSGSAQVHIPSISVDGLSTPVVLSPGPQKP
Method in brief: as §1

GABPA = target: T3, GABPA (Homo sapiens, UniProt Q06546 1-454); details: protein: recombinant; tags: N-terminal GST; dsDNA, one strand shown
T3 sequence: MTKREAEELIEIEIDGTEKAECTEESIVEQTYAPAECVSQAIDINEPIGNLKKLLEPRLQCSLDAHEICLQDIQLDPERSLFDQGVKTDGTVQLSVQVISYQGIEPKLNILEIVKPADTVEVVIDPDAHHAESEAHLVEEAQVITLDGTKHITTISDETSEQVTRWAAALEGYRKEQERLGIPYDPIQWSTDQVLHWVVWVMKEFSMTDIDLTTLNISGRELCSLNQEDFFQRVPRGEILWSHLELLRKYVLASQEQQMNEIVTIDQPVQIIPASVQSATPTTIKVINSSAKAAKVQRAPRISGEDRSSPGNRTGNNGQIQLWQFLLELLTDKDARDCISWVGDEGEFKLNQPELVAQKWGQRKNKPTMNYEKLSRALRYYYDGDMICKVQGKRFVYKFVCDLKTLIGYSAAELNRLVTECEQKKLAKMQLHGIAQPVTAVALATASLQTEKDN
Method in brief: as §1

ERG = target: T4, ERG (Homo sapiens, UniProt P11308 1-479); details: protein: recombinant; tags: N-terminal GST; dsDNA, one strand shown
T4 sequence: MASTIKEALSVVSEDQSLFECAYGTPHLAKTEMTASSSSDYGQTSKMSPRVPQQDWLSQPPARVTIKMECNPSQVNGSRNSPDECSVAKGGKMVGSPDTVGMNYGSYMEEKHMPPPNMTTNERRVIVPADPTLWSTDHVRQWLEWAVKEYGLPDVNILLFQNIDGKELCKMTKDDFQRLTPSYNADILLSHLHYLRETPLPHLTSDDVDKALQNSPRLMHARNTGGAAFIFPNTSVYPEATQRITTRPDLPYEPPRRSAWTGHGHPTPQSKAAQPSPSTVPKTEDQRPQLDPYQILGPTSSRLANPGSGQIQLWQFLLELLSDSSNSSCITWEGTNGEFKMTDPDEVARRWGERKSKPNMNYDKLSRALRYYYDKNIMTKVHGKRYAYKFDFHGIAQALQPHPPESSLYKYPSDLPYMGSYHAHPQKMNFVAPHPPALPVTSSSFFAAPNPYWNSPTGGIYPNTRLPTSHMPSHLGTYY
Method in brief: as §1

ELF1 = ELF1 (Homo sapiens, UniProt P32519 1-619); details: protein: recombinant; tags: N-terminal GST; dsDNA, one strand shown
Method in brief: as §1

EHF = target: T5, EHF (Homo sapiens, UniProt Q9NZC4 1-300); details: protein: recombinant; tags: N-terminal GST; dsDNA, one strand shown
T5 sequence: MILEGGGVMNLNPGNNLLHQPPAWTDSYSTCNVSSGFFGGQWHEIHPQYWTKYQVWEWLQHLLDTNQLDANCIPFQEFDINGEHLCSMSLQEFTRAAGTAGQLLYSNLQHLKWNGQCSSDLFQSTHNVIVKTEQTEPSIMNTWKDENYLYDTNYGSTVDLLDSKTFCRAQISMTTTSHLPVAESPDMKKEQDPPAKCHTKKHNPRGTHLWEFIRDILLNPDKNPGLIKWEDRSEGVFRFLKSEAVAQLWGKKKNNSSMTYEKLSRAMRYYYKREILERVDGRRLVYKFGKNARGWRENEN
Method in brief: as §1

SPI1 = SPI1 (Homo sapiens, UniProt P17947 1-270); details: protein: recombinant; tags: N-terminal GST; dsDNA, one strand shown
Method in brief: as §1

SPIB = SPIB (Homo sapiens, UniProt Q01892 1-262); details: protein: recombinant; tags: N-terminal GST; dsDNA, one strand shown
Method in brief: as §1

ELK3 = target: T6, ELK3 (Homo sapiens, UniProt P41970 1-407); details: protein: recombinant; tags: N-terminal GST; dsDNA, one strand shown
T6 sequence: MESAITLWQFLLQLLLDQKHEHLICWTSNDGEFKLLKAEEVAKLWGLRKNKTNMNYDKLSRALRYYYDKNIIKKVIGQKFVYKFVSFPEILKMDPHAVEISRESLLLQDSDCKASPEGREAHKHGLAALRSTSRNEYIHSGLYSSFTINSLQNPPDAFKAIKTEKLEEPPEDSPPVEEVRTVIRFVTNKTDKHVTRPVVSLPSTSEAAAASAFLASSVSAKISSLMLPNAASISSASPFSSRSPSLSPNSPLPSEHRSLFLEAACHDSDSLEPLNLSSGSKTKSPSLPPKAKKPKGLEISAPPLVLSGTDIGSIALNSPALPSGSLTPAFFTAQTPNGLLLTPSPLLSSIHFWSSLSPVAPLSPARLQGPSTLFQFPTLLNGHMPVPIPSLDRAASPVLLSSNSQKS
Method in brief: as §1

FEV = target: T7, FEV (Homo sapiens, UniProt Q99581 1-238); details: protein: recombinant; tags: N-terminal GST; dsDNA, one strand shown
T7 sequence: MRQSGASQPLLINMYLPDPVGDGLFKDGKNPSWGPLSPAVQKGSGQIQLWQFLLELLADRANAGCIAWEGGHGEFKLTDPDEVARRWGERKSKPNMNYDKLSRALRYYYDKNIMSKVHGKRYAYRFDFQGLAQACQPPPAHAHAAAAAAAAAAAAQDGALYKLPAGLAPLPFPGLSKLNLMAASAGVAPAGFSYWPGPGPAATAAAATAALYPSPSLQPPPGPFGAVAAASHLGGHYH
Method in brief: as §1

ETV5 = ETV5 (Homo sapiens, UniProt P41161 1-510); details: protein: recombinant; tags: N-terminal GST; dsDNA, one strand shown
Method in brief: as §1

HSF1 = HSF1 (Homo sapiens, UniProt Q00613 1-529); details: protein: recombinant; tags: N-terminal GST; chain copies: 3; dsDNA, one strand shown
Method in brief: as §1

SPIC = target: T8, SPIC (Homo sapiens, UniProt Q8N5J4 1-248); details: protein: recombinant; tags: N-terminal GST; dsDNA, one strand shown
T8 sequence: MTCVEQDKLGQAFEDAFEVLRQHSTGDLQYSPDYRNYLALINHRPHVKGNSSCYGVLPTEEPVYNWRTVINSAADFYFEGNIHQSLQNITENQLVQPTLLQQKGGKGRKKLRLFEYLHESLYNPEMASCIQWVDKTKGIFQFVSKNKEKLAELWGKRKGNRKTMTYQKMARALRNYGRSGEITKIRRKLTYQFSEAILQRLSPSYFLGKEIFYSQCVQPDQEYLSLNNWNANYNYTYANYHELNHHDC
Method in brief: as §1

ELF4 = ELF4 (Homo sapiens, UniProt Q99607 1-663); details: protein: recombinant; tags: N-terminal GST; dsDNA, one strand shown
Method in brief: as §1

ELK4 = target: T9, ELK4 (Homo sapiens, UniProt P28324-2 1-405); details: protein: recombinant; tags: N-terminal GST; dsDNA, one strand shown
T9 sequence: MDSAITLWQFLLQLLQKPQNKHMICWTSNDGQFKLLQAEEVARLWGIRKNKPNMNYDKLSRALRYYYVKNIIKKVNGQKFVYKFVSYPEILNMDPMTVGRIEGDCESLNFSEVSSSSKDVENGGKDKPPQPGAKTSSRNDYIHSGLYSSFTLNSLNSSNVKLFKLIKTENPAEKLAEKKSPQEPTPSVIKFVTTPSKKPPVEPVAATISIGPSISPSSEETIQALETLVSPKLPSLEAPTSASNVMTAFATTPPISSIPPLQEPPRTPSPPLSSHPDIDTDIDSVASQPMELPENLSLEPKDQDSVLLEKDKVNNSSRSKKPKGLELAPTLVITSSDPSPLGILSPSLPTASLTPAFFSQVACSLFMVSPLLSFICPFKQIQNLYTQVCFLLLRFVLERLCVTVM
Method in brief: as §1

ETV2 = target: T10, ETV2 (Homo sapiens, UniProt O00321 1-342); details: protein: recombinant; tags: N-terminal GST; dsDNA, one strand shown
T10 sequence: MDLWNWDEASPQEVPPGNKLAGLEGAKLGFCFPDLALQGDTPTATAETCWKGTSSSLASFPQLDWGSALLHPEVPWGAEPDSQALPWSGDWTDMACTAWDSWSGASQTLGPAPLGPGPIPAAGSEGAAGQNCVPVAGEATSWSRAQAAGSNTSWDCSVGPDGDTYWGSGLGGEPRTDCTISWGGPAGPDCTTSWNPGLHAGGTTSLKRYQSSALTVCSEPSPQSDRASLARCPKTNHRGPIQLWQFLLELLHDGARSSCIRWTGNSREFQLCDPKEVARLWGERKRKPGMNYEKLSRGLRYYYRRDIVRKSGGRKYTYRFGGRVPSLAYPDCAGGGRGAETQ
Method in brief: as §1

ELF3 = target: T11, ELF3 (Homo sapiens, UniProt P78545 1-371); details: protein: recombinant; tags: N-terminal GST; dsDNA, one strand shown
T11 sequence: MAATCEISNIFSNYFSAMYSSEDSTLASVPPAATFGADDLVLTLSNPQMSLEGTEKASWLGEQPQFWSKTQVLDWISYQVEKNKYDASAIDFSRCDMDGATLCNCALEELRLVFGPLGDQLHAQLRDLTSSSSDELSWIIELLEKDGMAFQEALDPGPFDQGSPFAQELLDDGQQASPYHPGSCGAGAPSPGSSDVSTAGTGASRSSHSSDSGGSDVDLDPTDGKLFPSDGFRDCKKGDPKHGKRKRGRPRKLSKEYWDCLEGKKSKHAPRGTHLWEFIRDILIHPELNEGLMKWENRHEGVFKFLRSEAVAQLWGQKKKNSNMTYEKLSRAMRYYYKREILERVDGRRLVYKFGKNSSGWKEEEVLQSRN
Method in brief: as §1

CRX = CRX (Homo sapiens, UniProt O43186 1-299); details: protein: recombinant; tags: N-terminal GST; dsDNA, one strand shown
Method in brief: as §1

ETV1 = ETV1 (Homo sapiens, UniProt P50549 1-477); details: protein: recombinant; tags: N-terminal GST; dsDNA, one strand shown
Method in brief: as §1

Chain of ETV5 (P41161 whole entry): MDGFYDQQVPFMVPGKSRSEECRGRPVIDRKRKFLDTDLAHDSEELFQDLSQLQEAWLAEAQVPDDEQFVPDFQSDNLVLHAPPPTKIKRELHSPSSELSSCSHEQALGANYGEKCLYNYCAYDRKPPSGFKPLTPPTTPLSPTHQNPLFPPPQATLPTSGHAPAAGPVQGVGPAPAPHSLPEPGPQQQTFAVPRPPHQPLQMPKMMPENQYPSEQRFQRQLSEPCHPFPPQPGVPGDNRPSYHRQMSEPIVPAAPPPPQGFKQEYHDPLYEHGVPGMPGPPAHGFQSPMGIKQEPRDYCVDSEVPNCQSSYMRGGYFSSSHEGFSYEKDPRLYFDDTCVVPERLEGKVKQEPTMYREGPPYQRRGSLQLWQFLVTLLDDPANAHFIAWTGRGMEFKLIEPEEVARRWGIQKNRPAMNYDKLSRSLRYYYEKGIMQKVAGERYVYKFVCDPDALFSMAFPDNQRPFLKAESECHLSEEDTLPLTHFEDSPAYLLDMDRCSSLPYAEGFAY
Chain of ELF4 (Q99607 whole entry): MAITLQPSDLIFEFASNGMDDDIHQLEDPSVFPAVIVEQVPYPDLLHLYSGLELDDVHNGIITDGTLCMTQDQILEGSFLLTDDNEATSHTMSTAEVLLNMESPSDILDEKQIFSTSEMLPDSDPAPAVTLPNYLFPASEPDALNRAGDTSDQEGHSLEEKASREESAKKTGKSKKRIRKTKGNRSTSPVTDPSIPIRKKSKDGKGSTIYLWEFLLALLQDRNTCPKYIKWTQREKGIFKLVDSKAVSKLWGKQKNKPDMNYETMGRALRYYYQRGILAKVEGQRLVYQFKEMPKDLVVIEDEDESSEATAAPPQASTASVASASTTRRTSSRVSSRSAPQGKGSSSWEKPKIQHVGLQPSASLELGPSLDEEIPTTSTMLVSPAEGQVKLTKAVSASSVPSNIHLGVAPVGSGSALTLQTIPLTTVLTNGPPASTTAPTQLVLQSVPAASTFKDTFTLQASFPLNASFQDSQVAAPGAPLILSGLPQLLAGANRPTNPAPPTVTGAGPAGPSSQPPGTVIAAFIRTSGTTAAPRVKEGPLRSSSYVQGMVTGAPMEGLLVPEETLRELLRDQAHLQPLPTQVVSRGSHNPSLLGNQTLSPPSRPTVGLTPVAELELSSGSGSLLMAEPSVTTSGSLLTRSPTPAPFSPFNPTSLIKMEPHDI
Chain of ELF1 (P32519 whole entry): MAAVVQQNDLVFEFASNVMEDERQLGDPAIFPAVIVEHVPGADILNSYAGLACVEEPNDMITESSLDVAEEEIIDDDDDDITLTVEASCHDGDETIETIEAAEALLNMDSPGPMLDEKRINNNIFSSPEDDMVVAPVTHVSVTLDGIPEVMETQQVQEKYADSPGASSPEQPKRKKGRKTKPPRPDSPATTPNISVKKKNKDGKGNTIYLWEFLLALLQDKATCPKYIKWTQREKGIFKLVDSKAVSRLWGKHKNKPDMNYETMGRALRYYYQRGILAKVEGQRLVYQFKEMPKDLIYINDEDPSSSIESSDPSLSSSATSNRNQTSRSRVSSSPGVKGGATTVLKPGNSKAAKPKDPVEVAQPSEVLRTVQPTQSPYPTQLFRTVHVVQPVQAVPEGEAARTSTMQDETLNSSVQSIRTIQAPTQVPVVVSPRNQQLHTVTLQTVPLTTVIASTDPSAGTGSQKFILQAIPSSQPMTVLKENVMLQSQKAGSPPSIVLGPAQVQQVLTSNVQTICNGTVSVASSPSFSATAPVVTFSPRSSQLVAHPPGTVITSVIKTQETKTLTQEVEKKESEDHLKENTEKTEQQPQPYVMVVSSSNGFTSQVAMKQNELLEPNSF
Chain of SPIB (Q01892 whole entry): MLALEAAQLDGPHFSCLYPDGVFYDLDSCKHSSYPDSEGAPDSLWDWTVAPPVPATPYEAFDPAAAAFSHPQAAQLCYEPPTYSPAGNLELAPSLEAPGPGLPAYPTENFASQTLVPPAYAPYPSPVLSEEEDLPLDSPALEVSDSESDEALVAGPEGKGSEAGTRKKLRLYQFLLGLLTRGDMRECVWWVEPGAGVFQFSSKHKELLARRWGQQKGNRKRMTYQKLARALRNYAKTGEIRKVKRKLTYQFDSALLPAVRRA
Chain of ETV1 (P50549 whole entry): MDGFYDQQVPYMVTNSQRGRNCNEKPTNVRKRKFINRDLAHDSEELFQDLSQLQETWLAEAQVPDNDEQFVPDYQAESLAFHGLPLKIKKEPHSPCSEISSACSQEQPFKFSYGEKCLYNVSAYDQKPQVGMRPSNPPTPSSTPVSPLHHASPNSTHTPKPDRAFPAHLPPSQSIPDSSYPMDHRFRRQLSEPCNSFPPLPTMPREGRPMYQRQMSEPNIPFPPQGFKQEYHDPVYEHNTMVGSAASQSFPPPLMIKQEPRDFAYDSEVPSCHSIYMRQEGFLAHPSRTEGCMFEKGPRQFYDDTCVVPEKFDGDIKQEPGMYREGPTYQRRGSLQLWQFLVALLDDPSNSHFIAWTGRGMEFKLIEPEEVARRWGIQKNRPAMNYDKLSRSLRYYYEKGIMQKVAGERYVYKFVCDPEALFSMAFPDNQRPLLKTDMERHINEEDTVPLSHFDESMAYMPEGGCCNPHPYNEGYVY
Chain of HSF1 (Q00613 whole entry): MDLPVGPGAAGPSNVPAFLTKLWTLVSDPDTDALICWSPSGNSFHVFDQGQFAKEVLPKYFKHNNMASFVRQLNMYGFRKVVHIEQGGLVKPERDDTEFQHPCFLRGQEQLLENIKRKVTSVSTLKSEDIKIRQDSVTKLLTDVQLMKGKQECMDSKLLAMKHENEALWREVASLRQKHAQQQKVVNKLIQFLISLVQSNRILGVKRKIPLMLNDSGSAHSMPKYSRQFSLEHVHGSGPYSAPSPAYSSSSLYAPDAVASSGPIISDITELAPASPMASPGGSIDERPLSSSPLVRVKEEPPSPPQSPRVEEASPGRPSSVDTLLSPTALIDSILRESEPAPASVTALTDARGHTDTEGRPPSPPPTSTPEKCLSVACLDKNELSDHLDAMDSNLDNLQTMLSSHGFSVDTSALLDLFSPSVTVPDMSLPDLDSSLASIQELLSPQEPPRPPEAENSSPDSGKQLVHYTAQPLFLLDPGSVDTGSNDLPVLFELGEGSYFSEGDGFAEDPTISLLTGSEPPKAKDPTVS
Chain of CRX (O43186 whole entry): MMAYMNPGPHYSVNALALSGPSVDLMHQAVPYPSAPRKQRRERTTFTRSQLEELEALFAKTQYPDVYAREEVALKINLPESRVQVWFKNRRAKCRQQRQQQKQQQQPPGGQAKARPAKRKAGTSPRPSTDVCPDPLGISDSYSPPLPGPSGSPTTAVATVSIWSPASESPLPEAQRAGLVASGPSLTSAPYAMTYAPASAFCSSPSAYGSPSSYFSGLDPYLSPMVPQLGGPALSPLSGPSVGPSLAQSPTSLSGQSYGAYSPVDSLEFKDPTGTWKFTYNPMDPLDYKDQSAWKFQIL

**Q.** What does the source list for CCTTAC?
**A.** binding signal (FLI1): 1.31 fold enrichment (6-mer frequency, TF over GST control); binding signal (ELK1): 1.35 fold enrichment (6-mer frequency, TF over GST control); binding signal (GABPA): 1.37 fold enrichment (6-mer frequency, TF over GST control); binding signal (ERG): 1.31 fold enrichment (6-mer frequency, TF over GST control); binding signal (ELF1): 1.34 fold enrichment (6-mer frequency, TF over GST control); binding signal (EHF): 1.28 fold enrichment (6-mer frequency, TF over GST control); binding signal (SPI1): 1.28 fold enrichment (6-mer frequency, TF over GST control); binding signal (SPIB): 1.33 fold enrichment (6-mer frequency, TF over GST control); binding signal (ELK3): 1.22 fold enrichment (6-mer frequency, TF over GST control); binding signal (FEV): 1.21 fold enrichment (6-mer frequency, TF over GST control); binding signal (ETV5): 1.36 fold enrichment (6-mer frequency, TF over GST control); binding signal (HSF1): 1.15 fold enrichment (6-mer frequency, TF over GST control); binding signal (SPIC): 1.22 fold enrichment (6-mer frequency, TF over GST control); binding signal (ELF4): 1.38 fold enrichment (6-mer frequency, TF over GST control); binding signal (ELK4): 1.13 fold enrichment (6-mer frequency, TF over GST control); binding signal (ETV2): 1.33 fold enrichment (6-mer frequency, TF over GST control); binding signal (ELF3): 1.34 fold enrichment (6-mer frequency, TF over GST control); binding signal (CRX): 1.17 fold enrichment (6-mer frequency, TF over GST control); binding signal (ETV1): 1.21 fold enrichment (6-mer frequency, TF over GST control)
